For 15 compounds, outcome results are on record in PubChem BioAssay (EPA / NIEHS).

Calls of active or inactive are those of the source. How the source made its calls: active means hit-call score of the fitted dose curve at least 0.9, where 1 is the maximum; inactive means score below 0.9.

Read-out in the assay: KRT18 (gene 3875)
In words: BSK_BE3C_Keratin818: BioMAP Diversity Plus: BE3C Assay for Keratin 818 Biomarker Activity (AID 2284282). To be noted: primary human bronchial epithelial cells. The essentials:
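ELISA readout of Keratin 8/18 in human primary bronchial epithelial cultures after 24 h chemical exposure, DMSO baseline. Parallel SRB staining (0.1%, TCA-fixed, 560 nm) served as cytotoxicity check.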
For `NC(=O)C(F)(F)C(F)(F)F`, the result was inactive.
`OCC(F)(F)OC(F)(F)C(F)(F)OC(F)(F)CO`: the outcome was inactive.
On to `O=C(O)C(F)(F)OC(F)(F)C(F)(F)OC(F)(F)C(=O)O`, for which the outcome was inactive.
`FC(F)(F)C(F)(C(F)(F)F)C(F)(F)C(F)(F)CC1CO1` (stereo not given): the result was inactive.
Regarding `O=C(O)C(F)(F)OC(F)(F)C(F)(F)OC(F)(F)F`, the outcome was inactive.
Then `C=CC(=O)OCC(F)(F)C(F)F`, with “inactive”; and `O=S(=O)(F)C(F)(F)C(F)(F)C(F)(F)C(F)(F)C(F)(F)C(F)(F)C(F)(F)C(F)(F)F`, with “inactive”; and `COP(=O)(CCC(=O)NCO)OC`, with “inactive”.
`O=C(O)C(F)(OC(F)(F)C(F)(F)C(F)(F)F)C(F)(F)F` (stereo not given): the result was inactive.
With `O=C(O)C(F)(F)C(F)(F)C(=O)O`, the outcome was inactive.
As for `O=C(O)C=CC(F)(C(F)(F)F)C(F)(F)F`, the outcome was inactive.
For `COC(=O)C(F)(F)C(F)(F)OC(F)(C(F)(F)F)C(F)(F)OC(F)=C(F)F` (stereo not given) the value was “inactive”; for `OCC(F)(F)OC(F)(F)C(F)(F)OC(F)(F)C(F)(F)OC(F)(F)F`, “inactive”; for `OCC(F)(F)OC(F)(F)C(F)(F)OC(F)(F)C(F)(F)OC(F)(F)CO`, “inactive”.
On to `CC(O)C(F)(F)C(F)(F)F` (stereo not given), for which the result was inactive.
